Screen size: about 69,000 compounds; about 8,600 (12%) showed an effect of 50% or more. This excerpt belongs to a sample that is enriched for strong results.

The test system of this test is Plasmodium berghei. The test can be described thus: Screen against P. berghei liver stage (PbLuc), transformed with Luciferase, at 10uM. The test is classed as functional, HepG2. The settings on record: tested at 10 uM.
As to `CC(CN1CCOCC1)n1cncc1-c1ccc2c(c1)CCCN2C` (stereo not drawn), the INHIBITION is -16%.

With `Cc1ccc(C(=O)N2CCc3c(CNc4ncccn4)cncc3C2)o1`, the INHIBITION is on record as -66.6%.

Take `CC(C)n1cc(C(=O)NC2CN3CCC2CC3)c2ccccc21` (stereo not drawn): the INHIBITION was 50.8%.

As for `CCN(C)S(=O)(=O)N1CCCC(c2nc(-c3ccccc3)c[nH]2)C1` (stereo not drawn), the INHIBITION stood at 89.1%.

Take `O=C1CC(NCc2ncc[nH]2)CN1CCc1cccc(Cl)c1` (stereo not drawn): the INHIBITION came to 39.9%.

For the compound `COCCCC1(C(=O)O)CCCN(Cc2cc3c(cc2C)OCCO3)C1` (stereo not drawn), the INHIBITION was found to be -31.4%.

For the compound `C=C/C=c1\c(=C/C)oc2c(NCc3ccccc3)ncnc12`, the INHIBITION is on record as 60.3%.

On to `Cc1nc(CN2CCCC2c2c(C)nn(C)c2Cl)oc1C` (stereo not drawn), for which the INHIBITION was found to be 18.2%.

In the case of `COCCn1cc(CC(=O)Nc2nc3c(s2)CCC3)c2ccccc21`, the INHIBITION was found to be -51.3%.

For `CN(C)CC1(O)CCN(C(=O)Cc2ccc3c(c2)CCCC3)C1` (stereo not drawn), the INHIBITION was found to be 20.6%.

As to `O=C(c1sccc1C1CC1)N1CCCN(Cc2cscn2)CC1`, the INHIBITION is -4.16%.

Consider `O=C(Nc1ccccn1)c1ccc(F)c(S(=O)(=O)NC2CC2)c1`, for which the INHIBITION turned out to be 4.34%.

With `CC(C)CN1C(=O)CO[C@@H]2CN(C(=O)[C@H]3CCCO3)C[C@H]21`, the INHIBITION was 36.4%.

Regarding `CC(C)n1cnnc1C1CCCN(S(=O)(=O)CC2CCCC2)C1` (stereo not drawn), the INHIBITION is reported as 76.5%.

Turning to `c1ccc(OCc2nc(CNCCn3cccn3)cs2)cc1`, the INHIBITION was 1.95%.

With `CCOC(=O)[C@]12CCCN(Cc3nccs3)C[C@H]1CN(CCN(C)C)C2`, the INHIBITION is reported as 15.1%.

For `COC(=O)c1ccc(Cn2cnc(C#N)n2)cc1`, the INHIBITION was 6.23%.

With `Cc1cc2c(cc1C)OC(C(=O)NCCNC(=O)C1CCCC1)C2` (stereo not drawn), the INHIBITION is recorded as -35.1%.

In the case of `CN(C(=O)c1cccc(NCc2cccs2)c1)C(C1CC1)C1CC1`, the INHIBITION is listed as 64.8%.

`CS(=O)(=O)c1ncc(CN2CCCC(C(N)=O)C2)n1CC1CCCCC1` (stereo not drawn): the INHIBITION is 0.734%.

On to `COc1ccc(CCN2CCN(C(=O)c3scnc3C)CC2)cc1`, for which the INHIBITION was 25.3%.

`COCCn1cncc1CN1CCC(C(C)=O)(c2ccccc2)CC1`: the INHIBITION is on record as 50.7%.

In the case of `Cc1ccc(F)c2c1CCCN2Cc1cc(=O)n(C)c(=O)n1C`, the INHIBITION is recorded as 38.8%.

Turning to `CC(Cn1cccn1)n1cnc2cccc(F)c2c1=O` (stereo not drawn), the INHIBITION was 30%.

Take `Clc1ccc(CN(CCN2CCOCC2)Cc2cccnc2)c(Cl)c1`: the INHIBITION turned out to be -49.4%.

`O=C(O)C1(Cc2ccccc2F)CCCN(c2ncnc3[nH]ccc23)C1` (stereo not drawn): the INHIBITION is 23.5%.

In the case of `O=C(NCCNc1ncccn1)C1CC(=O)N(Cc2ccco2)C1` (stereo not drawn), the INHIBITION is given as 2.3%.

As to `CC(C)(C)OCCN1CCCC1c1nc(Cc2ccc(F)cc2)no1` (stereo not drawn), the INHIBITION is listed as 10.6%.

With `CNc1nc(C(=O)N2C[C@@H]3CC[C@H]2CN(S(C)(=O)=O)C3)cs1`, the INHIBITION is 7.1%.

As to `O=C(NCc1nnc2n1CCCCC2)N1CCc2ccccc2C1`, the INHIBITION came to 41.2%.

For `CCOC(=O)Cc1cs/c(=N/C(=O)COc2cnc(C)cc2O)[nH]1`, the INHIBITION is listed as -1.45%.

For the compound `CNC(=O)C1CCCCN1C(=O)CCn1cnc2sccc2c1=O` (stereo not drawn), the INHIBITION turned out to be 52.6%.

Take `O=C(N[C@@H]1CN(c2ncccn2)C[C@@H]2CCCO[C@@H]21)c1ccnnc1`: the INHIBITION was -3.52%.

Regarding `C=C(C)CN1CCCC1c1nc(Cc2ccc(F)cc2)no1` (stereo not drawn), the INHIBITION was determined as 61.1%.

Turning to `CCN(CC)c1nc2sc(C(=O)N3CCNC(=O)C3)cc2s1`, the INHIBITION was -81.7%.

Consider `COc1cccc(C(O)C(=O)N(C)CCc2ccccn2)c1` (stereo not drawn), for which the INHIBITION is recorded as 47.7%.

For `O=C(CCn1cccc1)NCc1ccc(CN2CCCCCC2)o1`, the INHIBITION amounted to 37.4%.

On to `CN(CCNC(=O)NCc1ccsc1)C1CCCC1`, for which the INHIBITION was -43.5%.

Take `Cc1ccc(-c2ccccc2CC2CNCCNC2=O)c(C)c1` (stereo not drawn): the INHIBITION amounted to 33%.

Take `c1ccc(N2CCOC(Cc3cccnc3)C2)cc1` (stereo not drawn): the INHIBITION was determined as -33.4%.

As to `CC(=O)N1CCN(C(=O)c2cc(-n3cnnn3)ccc2Cl)CC1`, the INHIBITION is given as 6.32%.

`CNc1nc(C(=O)N2CCN(c3cc(C)nc(C)c3)CC2)cs1`: the INHIBITION is on record as 34.9%.

As to `O=C(Cn1nc(-c2ccc(F)cc2)oc1=O)NCc1ccccc1F`, the INHIBITION is on record as -69.9%.

For `Cc1cc(CN2C[C@@H]3CC[C@H]2CN(C2Cc4ccccc4C2)C3)on1`, the INHIBITION worked out at 64.5%.

As for `O=C(C1CCOCC1)N(CCc1ccccc1)C1CCOC1` (stereo not drawn), the INHIBITION stood at -5.33%.

For the compound `COc1cccc(C(=O)C2CCCN(c3cc(C#N)ccn3)C2)c1` (stereo not drawn), the INHIBITION is given as 59.4%.

`NC(CC1CCCC1)c1ccccc1` (stereo not drawn): the INHIBITION was found to be 62.2%.

`CCOc1nnc(CN(C)C2CCCN(c3ccc(C)nn3)C2)s1` (stereo not drawn): the INHIBITION is 46.7%.

Take `CCc1noc(CN2C[C@@H]3CC[C@H]2CN(C2Cc4ccccc4C2)C3)n1`: the INHIBITION is listed as 12.8%.

Turning to `Cc1ncsc1C(=O)N(C)Cc1ccsc1`, the INHIBITION amounted to -23.955%.

Turning to `Cn1cc(CC(=O)N2CCCC(n3cncn3)C2)cn1` (stereo not drawn), the INHIBITION is recorded as 17.4%.

Regarding `COCCCC1(C(=O)O)CCCN(Cc2ccccc2C)C1` (stereo not drawn), the INHIBITION is 14.9%.

Consider `CCOCC1CN(S(=O)(=O)N(C)C)Cc2cnn(CC)c21` (stereo not drawn), for which the INHIBITION is 29%.

(Values after ChEMBL document CHEMBL4513216, “Probing the Open Global Health Chemical Diversity Library for Multistage-Active Starting Points for Next-Generation Antimalarials” (ACS Infect Dis, 2020).)
